Drawing on PubChem BioAssay AID1259343 (VanderVen Lab, College of Veterinary Medicine, Cornell …, 2017), this text covers inhibition for 63 molecules.

Screen size: about 6,200 compounds; about 2,900 (47%) were called active. The set was probably picked from earlier hits. Some of the results follow. Unmarked numbers belong to inactive results. Cut-off read from the data, not from the text of the source: active = inhibition above about 50%; inactive = the rest.

The experiment can be described thus: Mycobacterium tuberculosis growth inhibition, primary screen (AID 1259343). To be noted: inhibition: at 10 µM, hits give high values; outcome: 10 uM.
Usually inhibition stands for the change of the read-out against control, counted positive when it falls. Turning to `N#CC(C(=S)Nc1ccccc1)=C1NN=C2CCCCCN21`, the inhibition is 41.7%.

For the molecule `COc1cc(C(=O)NS(=O)(=O)c2ccc(C#N)cc2)ccc1C`, the inhibition was 21.9%.

With `CNC(=O)c1cc(Oc2ccc(NC(=O)Nc3ccc(Cl)c(C(F)(F)F)c3)c(F)c2)ccn1`, the inhibition was 34.8%.

With `Cc1cc(=O)[nH]c(-n2nc(C3CC3)cc2NC(=O)C(C)(C)Oc2ccc(Cl)cc2)n1`, the inhibition was 98.2% (active).

With `O=C(Nc1ccc(Oc2ccccc2)cc1)C1=COCCO1`, the inhibition was 49.4%.

As for `CCc1cc(=O)[nH]c(-n2nc(C)cc2NC(=O)c2ccc([N+](=O)[O-])cc2)n1`, the inhibition is 101% (active).

As to `N#Cc1ccc(OS(=O)(=O)c2cccc(F)c2)cc1`, the inhibition is 92.1% (active).

With `Cc1cccc2cc(C(=O)N3C[C@H]4CC=CC[C@H]4C3)oc12`, the inhibition is 72.4% (active).

Regarding `O=S(=O)(/C=C/c1ccccc1)Nc1ccccc1C(F)(F)F`, the inhibition is 78.4% (active).

Regarding `O=C(NCC1CCN(c2ccccc2)C1)N1CCCC1C1CCCC1` (stereo not drawn), the inhibition was 67.7% (active).

As to `CN1CC(=O)N(CCCC(=O)Nc2ccc(OCc3ccccc3)cc2)C1=O`, the inhibition was 93.5% (active).

In the case of `Cc1cccc(C)c1OC1CCN(c2cncc(C(N)=O)n2)CC1`, the inhibition is 95.8% (active).

With `CC(C)c1ccc(O)c(NC(=S)NC(=O)c2cncc(Br)c2)c1`, the inhibition is 99.5% (active).

In the case of `O=C(Nc1ncc(SCCN2CCCC2)s1)[C@]1(c2ccc(S(=O)(=O)C3CC3)cc2)C[C@H]1C1CCCCC1`, the inhibition is 17.1%.

As to `CCOC(=O)c1c(C)c(C(=O)NC2CC(C)CC(C)(C)C2)c(C)n1CC` (stereo not drawn), the inhibition was 93.8% (active).

Consider `O=C(Nc1cccc(-c2nc3c(s2)CCCC3)c1)C1CC1`, for which the inhibition was 7.39%.

`Cc1cc(NCCCn2ccnc2)n2ncc(-c3ccc(Cl)cc3)c2n1`: the inhibition is 95.2% (active).

Regarding `CCc1c(C)nc(-n2nc(C)cc2NC(=O)c2ccc(OC)cc2OC)[nH]c1=O`, the inhibition is -4.11%.

With `C=CCn1nnc(NC(=O)c2ccc(OCC(C)C)cc2)n1`, the inhibition was 30.5%.

Regarding `N#CC1=C(NC(=O)c2ccc(COc3ccc(Cl)cc3)cc2)CCC1`, the inhibition was 82.1% (active).

Turning to `Cc1cc(NC(=O)CNCCN2CCCOC2=O)ccc1Cl`, the inhibition was 77.5% (active).

For `O=c1ccc(-c2cccc(Br)c2)nn1Cc1ccc(F)cc1`, the inhibition is 8.75%.

Turning to `CCCC1CC(=O)CC(=O)C1`, the inhibition is -33.8%.

Turning to `O=c1ccn(CCOc2cc(Cl)cc(Cl)c2)c(Cl)c1`, the inhibition was 53.2% (active).

For `CCN=c1scc(-c2ccc3c(c2)OCCO3)n1N=Cc1cc(C)ccc1C`, the inhibition was 87.5% (active).

`CCOC(=O)N1CCC(NS(=O)(=O)CCCOc2ccc(F)cc2)CC1`: the inhibition is 45%.

As to `FC(F)Oc1ccc(NC(=S)Nc2ccc3c(c2)OCCO3)cc1`, the inhibition is 85.3% (active).

As to `Fc1ccccc1Nc1nc(COc2cccc(Cl)c2)cs1`, the inhibition was 75.5% (active).

In the case of `COc1cccc(-c2ccc(NC(=O)C3CCCN(Cc4cnc(N(C)C)s4)C3)cc2)c1` (stereo not drawn), the inhibition is 48.7%.

As for `c1ccc(-c2nc(NCCc3ccccn3)c3ccccc3n2)cc1`, the inhibition is -27%.

Take `COc1ccc2c(c1)OCC(Cc1ccc(OC)c(OC(C)=O)c1)C2=O` (stereo not drawn): the inhibition is 96.6% (active).

Consider `CCCCCCc1ccc(C(=O)Nc2ccc(-n3nc(OC)nc3-c3ccc4c(c3)OCO4)cc2)cc1`, for which the inhibition is 56.7% (active).

For `O=C1CCCc2c1[nH]c1ccc(-c3ccccc3CO)cc21`, the inhibition was 90.3% (active).

On to `Brc1ccccc1-c1nnc(SCc2ncc(-c3ccccc3)o2)o1`, for which the inhibition is -4.92%.

As for `O=C(Nc1ccc(OCC(F)(F)F)cc1)c1cnccn1`, the inhibition was 25.9%.

As for `O=C(CCN1CCCCC1c1cccnc1)Nc1nc2ccccc2s1` (stereo not drawn), the inhibition is 35.6%.

Consider `O=c1cc(CSc2cccc[n+]2[O-])c2c(ccc3ccccc32)o1`, for which the inhibition was 102% (active).

`Cc1ccccc1-c1ncc(CN2CCCC2c2nonc2C)s1` (stereo not drawn): the inhibition was 27.5%.

With `COCCCNc1ncnc2c1c(-c1ccccc1)cn2-c1ccc(OC)cc1`, the inhibition was 91.3% (active).

Take `CC(C)c1ccc(C(=O)Nc2nnc(C(C)C)s2)cc1`: the inhibition was 90% (active).

Consider `CC1(C)CC(=O)CC(=NNC(=S)NC2CCCCC2)C1`, for which the inhibition is 34.4%.

Consider `Clc1cccc(C2CCN(Cc3nc(COc4ccccc4)no3)C2)c1` (stereo not drawn), for which the inhibition is 92.9% (active).

For the molecule `CCN=c1scc(-c2ccc(Br)cc2)n1/N=C1\C(=O)N(C)c2ccccc21`, the inhibition is 20.4%.

Consider `Cc1ccc(C2(CCN)CCOC(C(C)C)C2)cc1` (stereo not drawn), for which the inhibition was 80.7% (active).

Regarding `O=C(CCl)Nc1ccc(Oc2ccc(Br)cc2)cc1`, the inhibition is 18.2%.

Regarding `COc1ccc(-c2csc(C(C#N)C(=O)CC3C=CCC3)n2)cc1` (stereo not drawn), the inhibition is 79.7% (active).

For the molecule `CCc1cc2c(SCC(=O)C(C)(C)C)ncnc2s1`, the inhibition is -53%.

For the molecule `CCOC(=O)C1CCCN(C(=O)c2cc(-c3cccc(OC)c3)nc3cc(-c4ccccc4)nn23)C1` (stereo not drawn), the inhibition is 1.82%.

With `CN(CCC1CCCCC1)C(=O)Nc1ccsc1`, the inhibition was 48.9%.

In the case of `Cc1ccc(OCCN(C)Cc2nc(-c3cccc(Cl)c3)no2)cc1`, the inhibition is 35%.

Consider `CCCCCCOc1ccc(C=C2SC(=O)NC2=O)cc1`, for which the inhibition was 84.7% (active).

With `N=c1oc2c([N+](=O)[O-])cc(N3CCCCC3)cc2cc1-c1nc2ccccc2s1`, the inhibition was 5.54%.

Consider `COc1ccc(OCCCOc2cccc(Cl)c2Cl)cc1`, for which the inhibition is 18.8%.

In the case of `CN=c1scc(-c2ccccc2F)n1N=Cc1ccccc1`, the inhibition was -1.69%.

Consider `Oc1ccc(CCNc2nccc(C3CCCC3)n2)cc1`, for which the inhibition is 51.5% (active).

Take `Cn1c(=NN=CC(Cl)=Cc2ccccc2)sc2ccccc21`: the inhibition was 88.7% (active).

As to `Brc1ccccc1C1N=C(c2ccccc2)NO1` (stereo not drawn), the inhibition is 67.1% (active).

As for `O=C(NCCc1ccc(O)cc1)Nc1cccc2c1CCCC2`, the inhibition is 7.1%.

As for `CC(C)c1ccc2c(c1O)CC[C@H]1C3=C(CC[C@]21C)C(=O)OC3`, the inhibition was 45%.

As to `COc1cc(C=NN=c2sc3ccccc3n2C)cc(OC)c1O`, the inhibition was 68.8% (active).

As to `COc1ccccc1N1C(=O)C(Cl)=C(Nc2ccc(S(N)(=O)=O)cc2)C1=O`, the inhibition was -0.54%.

As to `O=c1oc2c(c(O)c1-c1ccccc1)-c1ccccc1CC2`, the inhibition is 81% (active).

For `O=C(CSc1nnnn1-c1ccccc1)NNC(=O)c1ccc(O)cc1O`, the inhibition was 11.6%.
